Screening results (PubChem)
Many of the other results were omitted from the sample, so hits are more common in it than they were.
Menin-MLL FL inh – inhibitors of human menin-MLL interaction, wild-type MLL peptide. Fluorescence polarization, fluorescein-MLL peptide displacement from menin. FP activity change, % at 61.4 µM. 290,000 tested, under 10 active. AID 1766; active = well fitted curve in the direction sought with a large enough effect in the polarisation, not every such curve was filed as active; inconclusive = small, poorly fitted or top-dose-only effect, or effect the other way, or a change in a side signal; inactive = no such curve, though single readings can be large or run the other way; the % refers to the polarisation
ClpP mod – qHTS Assay for Activators of ClpP; ATP-dependent Clp protease proteolytic subunit (Bacillus subtilis (strain 168)), P80244; purified B. subtilis ClpP, FRET peptide cleavage, 20 min; Potency, µM (highest dose often 57.5 µM); 340,000 compounds, 1.9% hits; AID 651965, 2013; active = well fitted falling curve with a large enough effect; inconclusive = small, poorly fitted or top-dose-only effect; inactive = no such curve, though single readings can be large or run the other way; also: the source files actives as falling curves though it sought activators and does not explain the sign; nearly all actives have a fitted effect of over 65% in size
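ClpP 10 microg/mL final, pH 8 Tris/KCl buffer with BSA, glycerol, Tween-20; compound pinned in; FRET-FV substrate; RT 20 min; Ex320/Em430; ΔFRET vs ADEP 5.8 microM, DMSO, no enzyme.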
MLL CXXC-DNA inh – MLL CXXC-DNA interaction inhibition; 290,000 compounds, 0.037% hits; Q03164; Potency, µM (series often up to 115 µM), actives largely listed as inhibitors; MLL-CXXC / FITC-HOXA9 DNA fluorescence polarization; active = well fitted inhibition curve with a large enough effect in the polarisation, with a control signal flat, not every such curve was filed as active; inconclusive = small, poorly fitted or top-dose-only effect, or effect the other way, or a change in a side signal; inactive = no such curve, though single readings can be large or run the other way; the % refers to the polarisation
Target sequence (Q03164 whole entry, looked up): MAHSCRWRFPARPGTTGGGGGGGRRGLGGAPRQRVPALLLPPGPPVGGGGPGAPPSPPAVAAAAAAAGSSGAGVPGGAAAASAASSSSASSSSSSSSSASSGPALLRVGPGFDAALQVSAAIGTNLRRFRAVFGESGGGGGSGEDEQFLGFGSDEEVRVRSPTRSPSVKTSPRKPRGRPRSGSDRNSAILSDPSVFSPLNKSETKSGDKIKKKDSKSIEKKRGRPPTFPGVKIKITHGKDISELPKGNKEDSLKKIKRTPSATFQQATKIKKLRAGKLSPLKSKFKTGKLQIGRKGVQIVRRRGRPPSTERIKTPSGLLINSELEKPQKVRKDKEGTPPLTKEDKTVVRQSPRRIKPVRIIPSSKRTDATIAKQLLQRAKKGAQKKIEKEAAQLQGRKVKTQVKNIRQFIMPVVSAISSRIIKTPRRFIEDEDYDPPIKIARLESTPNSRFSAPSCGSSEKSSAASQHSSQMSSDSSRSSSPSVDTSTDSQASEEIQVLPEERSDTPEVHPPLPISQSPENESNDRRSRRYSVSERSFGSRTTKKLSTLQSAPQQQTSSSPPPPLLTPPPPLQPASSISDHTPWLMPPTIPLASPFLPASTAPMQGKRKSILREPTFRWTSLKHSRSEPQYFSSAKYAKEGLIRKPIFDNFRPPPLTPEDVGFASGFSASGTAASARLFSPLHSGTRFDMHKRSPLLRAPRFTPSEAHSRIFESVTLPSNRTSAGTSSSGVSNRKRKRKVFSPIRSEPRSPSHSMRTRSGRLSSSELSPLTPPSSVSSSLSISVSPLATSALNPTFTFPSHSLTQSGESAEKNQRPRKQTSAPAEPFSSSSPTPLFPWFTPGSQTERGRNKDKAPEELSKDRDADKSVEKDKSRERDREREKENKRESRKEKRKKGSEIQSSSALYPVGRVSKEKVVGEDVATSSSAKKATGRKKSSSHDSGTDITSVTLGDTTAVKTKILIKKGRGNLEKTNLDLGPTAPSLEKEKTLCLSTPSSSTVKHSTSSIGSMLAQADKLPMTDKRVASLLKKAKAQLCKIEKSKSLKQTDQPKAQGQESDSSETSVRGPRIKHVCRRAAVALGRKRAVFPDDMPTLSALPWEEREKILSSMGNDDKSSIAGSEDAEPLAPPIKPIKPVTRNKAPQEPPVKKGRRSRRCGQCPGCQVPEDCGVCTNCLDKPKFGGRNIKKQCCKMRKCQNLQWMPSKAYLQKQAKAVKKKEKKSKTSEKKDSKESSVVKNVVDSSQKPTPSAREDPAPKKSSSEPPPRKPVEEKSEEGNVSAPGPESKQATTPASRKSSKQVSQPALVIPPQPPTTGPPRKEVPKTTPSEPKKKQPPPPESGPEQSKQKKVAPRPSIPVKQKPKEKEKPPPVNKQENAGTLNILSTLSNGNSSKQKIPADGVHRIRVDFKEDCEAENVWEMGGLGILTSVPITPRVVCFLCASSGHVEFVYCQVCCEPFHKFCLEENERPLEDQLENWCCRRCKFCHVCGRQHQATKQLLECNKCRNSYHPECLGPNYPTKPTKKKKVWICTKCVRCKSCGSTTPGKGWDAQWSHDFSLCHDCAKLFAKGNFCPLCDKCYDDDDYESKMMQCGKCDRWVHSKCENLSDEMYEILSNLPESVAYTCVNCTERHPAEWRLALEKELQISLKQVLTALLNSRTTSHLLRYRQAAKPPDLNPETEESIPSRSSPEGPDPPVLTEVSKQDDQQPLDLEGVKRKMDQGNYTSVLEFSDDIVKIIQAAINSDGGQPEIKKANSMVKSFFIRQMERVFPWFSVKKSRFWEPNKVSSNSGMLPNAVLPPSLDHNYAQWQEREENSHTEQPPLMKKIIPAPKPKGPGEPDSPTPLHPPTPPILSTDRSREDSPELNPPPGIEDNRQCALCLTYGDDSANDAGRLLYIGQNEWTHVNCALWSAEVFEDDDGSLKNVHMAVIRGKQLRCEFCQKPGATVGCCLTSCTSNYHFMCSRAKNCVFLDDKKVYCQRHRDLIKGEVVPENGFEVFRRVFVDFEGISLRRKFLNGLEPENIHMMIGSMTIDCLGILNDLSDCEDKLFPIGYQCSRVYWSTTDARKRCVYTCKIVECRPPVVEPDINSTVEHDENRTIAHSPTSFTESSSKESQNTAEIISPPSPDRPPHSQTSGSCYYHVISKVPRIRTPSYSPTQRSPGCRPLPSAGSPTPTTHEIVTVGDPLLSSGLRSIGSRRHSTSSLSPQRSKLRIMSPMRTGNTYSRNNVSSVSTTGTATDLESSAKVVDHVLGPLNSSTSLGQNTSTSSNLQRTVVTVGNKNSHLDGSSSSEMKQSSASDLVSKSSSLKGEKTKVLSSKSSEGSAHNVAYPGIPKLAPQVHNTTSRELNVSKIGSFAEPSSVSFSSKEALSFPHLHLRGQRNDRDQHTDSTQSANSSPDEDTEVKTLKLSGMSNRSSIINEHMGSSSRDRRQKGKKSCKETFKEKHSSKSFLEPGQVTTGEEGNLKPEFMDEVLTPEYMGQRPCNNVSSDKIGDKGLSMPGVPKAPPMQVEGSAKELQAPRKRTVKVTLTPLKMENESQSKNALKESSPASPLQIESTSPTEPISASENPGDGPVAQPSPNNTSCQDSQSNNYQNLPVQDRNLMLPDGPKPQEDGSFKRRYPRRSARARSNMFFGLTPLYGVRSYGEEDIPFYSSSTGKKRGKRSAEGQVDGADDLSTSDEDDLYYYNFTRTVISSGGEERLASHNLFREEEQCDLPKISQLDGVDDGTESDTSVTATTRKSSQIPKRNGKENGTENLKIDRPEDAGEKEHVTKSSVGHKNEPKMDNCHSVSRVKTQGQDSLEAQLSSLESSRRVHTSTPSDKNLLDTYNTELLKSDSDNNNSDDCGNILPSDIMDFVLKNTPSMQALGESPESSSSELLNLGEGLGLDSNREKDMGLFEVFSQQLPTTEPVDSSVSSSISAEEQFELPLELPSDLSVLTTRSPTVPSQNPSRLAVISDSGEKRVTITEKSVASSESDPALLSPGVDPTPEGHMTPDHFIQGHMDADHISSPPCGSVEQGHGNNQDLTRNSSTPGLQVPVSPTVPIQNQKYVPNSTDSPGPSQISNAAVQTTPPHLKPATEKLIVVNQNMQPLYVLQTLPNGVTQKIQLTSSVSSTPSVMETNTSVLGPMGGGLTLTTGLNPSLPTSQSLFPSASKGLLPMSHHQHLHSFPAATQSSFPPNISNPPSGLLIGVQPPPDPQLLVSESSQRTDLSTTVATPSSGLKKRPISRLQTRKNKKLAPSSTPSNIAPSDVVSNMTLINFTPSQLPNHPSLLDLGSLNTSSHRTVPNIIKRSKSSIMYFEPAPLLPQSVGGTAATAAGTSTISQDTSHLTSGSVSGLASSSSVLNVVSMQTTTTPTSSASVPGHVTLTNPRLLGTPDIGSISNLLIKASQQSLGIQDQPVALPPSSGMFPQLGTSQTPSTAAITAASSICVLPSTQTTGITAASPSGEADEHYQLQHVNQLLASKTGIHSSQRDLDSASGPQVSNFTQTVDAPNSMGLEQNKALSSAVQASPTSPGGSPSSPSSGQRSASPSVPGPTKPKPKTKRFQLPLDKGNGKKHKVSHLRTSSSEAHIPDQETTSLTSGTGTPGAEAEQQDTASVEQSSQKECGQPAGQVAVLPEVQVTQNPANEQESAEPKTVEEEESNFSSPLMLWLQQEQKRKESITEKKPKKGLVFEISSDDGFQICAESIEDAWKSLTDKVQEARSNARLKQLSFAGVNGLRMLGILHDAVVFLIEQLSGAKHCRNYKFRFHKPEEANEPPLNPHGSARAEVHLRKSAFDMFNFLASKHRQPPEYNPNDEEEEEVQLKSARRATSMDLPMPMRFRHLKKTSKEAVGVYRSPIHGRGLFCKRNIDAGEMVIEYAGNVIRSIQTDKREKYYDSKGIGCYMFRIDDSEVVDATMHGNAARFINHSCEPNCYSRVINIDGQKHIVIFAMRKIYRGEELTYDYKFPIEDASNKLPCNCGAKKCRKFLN
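Purified MLL-CXXC (added from a 7 uM solution) was preincubated 5 min at ambient with pinned compounds in 50 mM Tris-HCl pH 7.5, 50 mM NaCl, 1 mM DTT, 0.05% BSA. Fluorescein-labeled HOX-A9 DNA (50 nM solution) followed, 30 min, then polarization read.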
p53 reactivator – mutant p53 re-activation in reporter cells; H1299 p53-A138V BP100-luciferase reporter, luminescence, 24 h; Potency, µM (top dose mostly 92.2 µM), usual class: activators; 320,000 compounds, 0.063% hits; AID 504706; active = well fitted activation curve with a large enough effect; inconclusive = small, poorly fitted or top-dose-only effect; inactive = no such curve, though single readings can be large or run the other way; also: nearly all actives have a fitted effect of over 45% in size
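H1299 (p53-null), stable ts p53-A138V + BP100-Luc; 1000 cells/well, Opti-MEM/10% FBS; cpd 4 pt, 1:5; 24 h, 37 deg C, 5% CO2; detection reagent 10 min RT; luminescence.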
Menin MLL FP TR – displaces Texas Red mutant MLL peptide from human menin; Potency, µM (top dose mostly 61.6 µM), hits mostly inhibitors; AID 1768; 270,000 compounds, 0.23% hits; O00255; Menin + Texas Red MLL mutant peptide, fluorescence polarization; active = well fitted inhibition curve with a large enough effect in the polarisation, with a control signal flat, not every such curve was filed as active; inconclusive = small, poorly fitted or top-dose-only effect, or effect the other way, or a change in a side signal; inactive = no such curve, though single readings can be large or run the other way; the % refers to the polarisation
Hits are given with their value; n = inactive; u = inconclusive; x = no result shown.

SMILES	Menin-MLL FL inh	ClpP mod	MLL CXXC-DNA inh	p53 reactivator	Menin MLL FP TR
NC(=O)COc1ccc(NC(=O)OCc2ccccc2)cc1	n	31.6µM	n	n	n
O=C(O)Cc1cc(C(=O)Nc2ccc(Br)cc2)sc1-c1ccccc1	n	x	n	n	u
COC(=O)C1=NN[C@H](C(=O)OC(C)(C)C)[C@H]1c1ccccc1	n	15.8µM	n	n	n
Cc1cc(/C=C2\C=Cc3ccccc32)cc(C)c1[N+](=O)[O-]	x	n	x	x	x
CSc1nc(Sc2ccccc2Cl)c2ccccc2n1	n	31.6µM	n	n	n
CC1(C)Cc2c(C#N)c(NCCN3CCOCC3)nc(-c3ccco3)c2CO1	n	32µM	n	n	n
COc1ccc2c(c1)-c1nc(NC(=O)c3cc(Cl)ccc3OC)sc1CC2	x	n	x	x	x
Nc1c(-c2cccs2)cnc2c(-c3ccc(F)cc3)cnn12	n	x	n	u	u
CC1CCCCN1Cc1c(O)ccc2c(=O)c(-c3ccc(Cl)cc3)coc12 (stereo not given)	n	13µM	n	n	n
Cc1nn(C)c2c1c(-c1ccccc1)cc(=O)n2Cc1ccccc1F	x	28µM	x	x	x
CC1CCN(S(=O)(=O)c2ccc3c(ccc(=O)n3CC(=O)Nc3cccc(F)c3)c2)CC1	x	n	x	x	x
CCCCCC(=O)Nc1cccc(-c2nc3ncccc3o2)c1	n	u	n	n	n
CCCCC(=O)Nc1cccc(-c2nc3ncccc3o2)c1	n	16µM	n	n	n
CC(C)(CNC(=O)c1ccc([N+](=O)[O-])c(Cl)c1)CNC(=O)c1ccc([N+](=O)[O-])c(Cl)c1	n	16µM	n	n	x
COc1ccccc1/C=C/C(=O)OCCN1CCOCC1	n	25µM	n	u	n
Cc1ccc(Nc2c(-c3ccccc3O)nc3cc(C)ccn23)cc1	x	28µM	x	x	x
COCC(C)n1c(SCc2nc3ccccc3c(=O)[nH]2)nc2ccccc2c1=O (stereo not given)	n	20µM	n	n	n
CNC(=S)NNC(=O)Cc1ccc(O)cc1	x	u	n	n	n
COc1cccc(NC(=O)c2cc(CN3C(=O)c4ccccc4C3=O)ccc2OC)c1	n	10µM	n	n	n
Cc1ccc(S(=O)(=O)Cc2nc(-c3ccc(C(=O)NCc4ccccc4)cc3)oc2C)cc1	x	n	x	x	x
COc1ccc(OC)c(/C=N/NC(=O)c2ccncc2)c1	n	n	n	n	n
Cc1cc(N)n2ncc(-c3ccc(Cl)cc3)c2n1	n	22µM	n	u	u
Cc1cc(=O)oc2cc(OCC(O)CN3CCc4ccccc4C3)ccc12 (stereo not given)	n	u	n	n	n
O=C(O)c1cc2cc(OCc3ccccc3)ccc2[nH]1	n	28.2µM	n	n	n
Cc1cc(CC(=O)O)c(C)n1-c1ccc(Cl)cc1	n	x	n	x	n
SMILES	Menin-MLL FL inh	ClpP mod	MLL CXXC-DNA inh	p53 reactivator	Menin MLL FP TR
Cc1cc(C)c2c(=O)cc(C(=O)Nc3ccc(S(=O)(=O)Nc4onc(C)c4C)cc3)oc2c1	x	n	x	x	x
COCCNc1nc(NCCOc2ccccc2Cl)c2sc(-c3ccccc3)cc2n1	x	n	x	x	x
N#Cc1c(N)oc(-c2ccccc2)c1-c1ccccc1	n	n	n	n	n
O=C(CCC(=O)c1ccc(Cl)cc1)OCC(=O)c1ccccc1	n	32µM	n	n	n
Cc1cc(NCCOCCO)n2ncc(-c3ccc(Cl)cc3)c2n1	n	u	n	40µM	u
C(=Nc1ccc(Nc2ccccc2)cc1)c1ccc2ccccc2c1	n	14µM	n	n	u
CCOC(=O)c1ccc2nc(NC(C)=O)sc2c1	n	x	n	n	n
CC(=O)N/C(=C/c1ccccc1)c1ccncc1	x	n	x	x	x
CC1(C)S[C@@H]2C(C(=O)O)NC(=O)N2C1C(=O)O (stereo not given in full)	x	n	x	x	x
CS(=O)(=O)N1CCN(C(=O)c2cc(-c3cccs3)nc3ccccc23)CC1	n	11µM	n	n	n
CC(Oc1ccc(Cl)cc1Cl)C(=O)Nc1ccc2oc(-c3ccncc3)nc2c1 (stereo not given)	n	8.9µM	n	n	n
COc1ccc(C(=O)n2cc(C(=O)c3cc(C)ccc3O)cn2)cc1	n	n	n	n	n
Cc1cc(-c2nnc(CCC(=O)NCc3cc(F)cc(C(F)(F)F)c3)o2)no1	x	28µM	n	n	x
CCCC(=O)Nc1cccc(-c2nc3cc(C)c(C)cc3o2)c1	n	22µM	n	u	n
CN(C)c1nc(-c2ccccc2)cc(C(F)(F)F)c1C#N	n	32µM	n	n	n
Nc1c(S(=O)(=O)c2cccs2)c2nc3ccccc3nc2n1Cc1ccc2c(c1)OCO2	n	14µM	n	n	u
Cc1ccc(COc2ccc(/C=N/O)cc2)cc1	n	n	n	u	n
COc1ccc(C(=O)NCC(=O)NCc2ccncc2)cc1	x	n	x	n	x
CC1(C)OC(=O)C2(Cc3ccc(Cl)cc3N3CCCCC32)C(=O)O1 (stereo not given)	x	n	x	x	x
COc1ccc(C2/C=C\CN(C(=O)C3CCCCC3)C(C)C(=O)N2Cc2ccc(F)cc2)cc1 (stereo not given)	n	x	x	x	n
O=C(NCc1ccccc1Cl)c1cc2c(s1)-c1ccccc1SC2	x	25µM	x	x	x
CCc1ccc(-c2cc(C(=O)NCc3ccccn3)c3ccccc3n2)cc1	n	14µM	n	n	n
CCN(c1ccccc1)S(=O)(=O)c1ccc2[nH]cc(C(=O)N3CCOCC3)c(=O)c2c1	n	32µM	n	n	n
COCCN(C(=O)COC(=O)/C=C/c1cccc(OC)c1)c1c(N)n(CC(C)C)c(=O)[nH]c1=O	x	32µM	x	n	x
CCc1ccccc1NC(=O)Cn1cc2c(n1)CCC(C)C2 (stereo not given)	x	n	x	x	x
SMILES	Menin-MLL FL inh	ClpP mod	MLL CXXC-DNA inh	p53 reactivator	Menin MLL FP TR
COc1ccc(-c2noc(-c3ccc(NCc4ccc(C)cc4)c([N+](=O)[O-])c3)n2)cc1OC	x	n	x	x	x
CCC(CC)C(=O)Nc1nnc(-c2cccs2)s1	n	25.1µM	n	u	n
CCOc1ccc2nc(NCCNC(=O)c3cc(OC)c(OC)c(OC)c3)c(C#N)cc2c1	n	n	u	n	n
CN1CCN(CC(=O)Nc2ccc(Oc3ccccc3)cc2)CC1	n	n	n	n	n
COc1cc(OC)c(NC(=O)C(C)n2c(=O)cc(-c3ccccc3)c3c(C)nn(C)c32)cc1Cl (stereo not given)	x	32µM	x	x	x
COc1ccc2oc(-c3ccc(NC(=O)c4ccc(Cl)cc4Cl)cc3)nc2c1	x	35µM	x	x	x
CC(=O)c1ccc([N+](C)(C)C)cc1	x	n	x	x	x
COc1ccccc1-n1c(C)nc2cc(C(=O)NCC3CCCO3)ccc21 (stereo not given)	x	n	n	n	x
S=c1[nH]nc(Cc2cccc3ccccc23)o1	n	28µM	n	n	n
N/C(=N\OC(=O)COc1ccccc1Cl)c1ccccn1	n	14µM	n	u	n
O=S(=O)(Nc1cccc2cccnc12)c1ccc(Br)cc1	n	x	x	x	u
